# Data taken from paper PMC7862700, “An all-to-all approach to the identification of sequence-specific readers for epigenetic DNA modifications on cytosine”.
# Experiments:
# Assay in all cases: DAPPL (digital affinity profiling via proximity ligation, sequencing); 10 mM Tris-HCl pH 7.5, 50 mM NaCl, 1 mM DTT, 4% glycerol, room temperature, 30 min; GST-TFs on glutathione beads, 16-mer random dsDNA library, 0.1% formaldehyde crosslink after washing; high values mean tight binding
# FEV = molecular target: T1, FEV (Homo sapiens, UniProt Q99581 1-238); details: protein: recombinant; tags: N-terminal GST; dsDNA, one strand shown
# T1 sequence: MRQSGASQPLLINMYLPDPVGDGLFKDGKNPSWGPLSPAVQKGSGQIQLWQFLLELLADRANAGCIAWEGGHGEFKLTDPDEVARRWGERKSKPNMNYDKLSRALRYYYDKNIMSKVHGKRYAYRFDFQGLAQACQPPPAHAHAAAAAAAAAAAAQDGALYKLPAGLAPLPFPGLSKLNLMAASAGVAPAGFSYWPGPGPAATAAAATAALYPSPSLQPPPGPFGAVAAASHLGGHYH
# How it was run: (§1)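 Human transcription factors fused to GST were expressed in yeast, captured on glutathione beads, given DNA barcodes and pooled with a GST-only negative control. Pools were incubated with 200 nmole of a 16-mer random double-stranded DNA library in Tris/NaCl/DTT/glycerol buffer at room temperature for 30 min. They were then washed, crosslinked with 0.1% formaldehyde, proximity-ligated (BsaI/T4 ligase, 1 h, 37 °C), PCR-amplified and sequenced on an Illumina NextSeq500. Binding signal is each 6-mer's read frequency for a factor divided by its frequency for the GST control.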
# ETV5 = ETV5 (Homo sapiens, UniProt P41161 1-510); details: protein: recombinant; tags: N-terminal GST; dsDNA, one strand shown
# Chain of ETV5 (P41161 whole entry): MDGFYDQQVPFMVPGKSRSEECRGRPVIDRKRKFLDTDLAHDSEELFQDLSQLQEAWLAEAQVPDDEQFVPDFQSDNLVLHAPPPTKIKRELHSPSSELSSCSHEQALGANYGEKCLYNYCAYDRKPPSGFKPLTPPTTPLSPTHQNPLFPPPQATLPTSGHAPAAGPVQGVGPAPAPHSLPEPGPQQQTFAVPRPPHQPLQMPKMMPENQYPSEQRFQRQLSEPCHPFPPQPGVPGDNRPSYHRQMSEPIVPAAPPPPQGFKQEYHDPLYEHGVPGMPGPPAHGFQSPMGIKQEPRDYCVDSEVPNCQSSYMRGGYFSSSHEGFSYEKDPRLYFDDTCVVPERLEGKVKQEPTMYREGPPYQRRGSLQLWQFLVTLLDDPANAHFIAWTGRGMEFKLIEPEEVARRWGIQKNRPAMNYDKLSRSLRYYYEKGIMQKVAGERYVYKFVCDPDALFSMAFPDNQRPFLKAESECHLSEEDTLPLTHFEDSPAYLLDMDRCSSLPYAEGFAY
# How it was run: as §1
# HSF1 = HSF1 (Homo sapiens, UniProt Q00613 1-529); details: protein: recombinant; tags: N-terminal GST; chain copies: 3; dsDNA, one strand shown
# Chain of HSF1 (Q00613 whole entry): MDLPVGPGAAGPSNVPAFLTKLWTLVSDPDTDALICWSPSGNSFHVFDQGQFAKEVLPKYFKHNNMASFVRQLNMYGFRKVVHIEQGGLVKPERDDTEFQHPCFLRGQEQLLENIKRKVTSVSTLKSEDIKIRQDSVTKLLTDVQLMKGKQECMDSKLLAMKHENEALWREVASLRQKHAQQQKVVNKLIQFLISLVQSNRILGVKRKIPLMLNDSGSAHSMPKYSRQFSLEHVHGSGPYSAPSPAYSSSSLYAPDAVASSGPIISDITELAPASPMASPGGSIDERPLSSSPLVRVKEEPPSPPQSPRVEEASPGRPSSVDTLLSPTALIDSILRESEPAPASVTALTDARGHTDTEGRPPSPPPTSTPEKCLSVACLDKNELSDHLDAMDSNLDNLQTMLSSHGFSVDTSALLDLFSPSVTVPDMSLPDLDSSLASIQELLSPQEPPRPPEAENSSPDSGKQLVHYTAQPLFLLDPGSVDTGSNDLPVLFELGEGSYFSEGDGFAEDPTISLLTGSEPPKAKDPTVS
# How it was run: as §1
# SPIC = molecular target: T2, SPIC (Homo sapiens, UniProt Q8N5J4 1-248); details: protein: recombinant; tags: N-terminal GST; dsDNA, one strand shown
# T2 sequence: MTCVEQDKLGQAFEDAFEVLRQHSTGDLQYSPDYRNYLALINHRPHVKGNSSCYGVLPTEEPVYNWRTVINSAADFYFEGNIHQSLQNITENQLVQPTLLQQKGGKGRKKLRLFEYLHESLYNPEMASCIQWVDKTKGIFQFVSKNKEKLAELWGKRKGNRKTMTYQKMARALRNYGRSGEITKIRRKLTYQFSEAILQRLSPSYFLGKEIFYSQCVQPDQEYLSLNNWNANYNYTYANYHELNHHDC
# How it was run: as §1
# ELF4 = ELF4 (Homo sapiens, UniProt Q99607 1-663); details: protein: recombinant; tags: N-terminal GST; dsDNA, one strand shown
# Chain of ELF4 (Q99607 whole entry): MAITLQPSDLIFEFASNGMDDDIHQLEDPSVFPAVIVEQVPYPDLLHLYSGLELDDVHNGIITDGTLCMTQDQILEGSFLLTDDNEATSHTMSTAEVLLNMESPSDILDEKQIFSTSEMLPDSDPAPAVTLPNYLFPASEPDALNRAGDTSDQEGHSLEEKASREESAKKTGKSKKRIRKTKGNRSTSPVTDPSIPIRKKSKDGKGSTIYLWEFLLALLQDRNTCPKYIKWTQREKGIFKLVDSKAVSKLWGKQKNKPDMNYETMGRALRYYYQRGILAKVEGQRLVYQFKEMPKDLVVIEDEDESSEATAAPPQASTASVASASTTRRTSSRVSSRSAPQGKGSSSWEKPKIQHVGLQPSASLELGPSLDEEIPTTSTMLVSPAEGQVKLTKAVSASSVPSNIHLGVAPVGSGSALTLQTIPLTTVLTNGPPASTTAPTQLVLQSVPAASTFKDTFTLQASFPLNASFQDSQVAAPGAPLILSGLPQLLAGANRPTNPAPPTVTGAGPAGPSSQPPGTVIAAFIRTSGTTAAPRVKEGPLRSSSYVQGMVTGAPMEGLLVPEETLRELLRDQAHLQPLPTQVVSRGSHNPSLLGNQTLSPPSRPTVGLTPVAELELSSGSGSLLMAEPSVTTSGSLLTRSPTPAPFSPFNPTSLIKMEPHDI
# How it was run: as §1
# ELK4 = molecular target: T3, ELK4 (Homo sapiens, UniProt P28324-2 1-405); details: protein: recombinant; tags: N-terminal GST; dsDNA, one strand shown
# T3 sequence: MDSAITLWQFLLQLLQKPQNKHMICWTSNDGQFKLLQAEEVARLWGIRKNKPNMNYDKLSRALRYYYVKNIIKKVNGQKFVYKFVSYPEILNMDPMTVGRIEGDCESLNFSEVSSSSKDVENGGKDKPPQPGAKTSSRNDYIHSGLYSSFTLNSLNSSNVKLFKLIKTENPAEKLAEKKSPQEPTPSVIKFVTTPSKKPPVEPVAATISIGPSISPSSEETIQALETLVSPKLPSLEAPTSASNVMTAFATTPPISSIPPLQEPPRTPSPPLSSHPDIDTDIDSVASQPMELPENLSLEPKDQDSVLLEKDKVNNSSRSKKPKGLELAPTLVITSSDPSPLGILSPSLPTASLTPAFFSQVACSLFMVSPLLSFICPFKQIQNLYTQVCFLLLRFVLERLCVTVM
# How it was run: as §1
# ETV2 = molecular target: T4, ETV2 (Homo sapiens, UniProt O00321 1-342); details: protein: recombinant; tags: N-terminal GST; dsDNA, one strand shown
# T4 sequence: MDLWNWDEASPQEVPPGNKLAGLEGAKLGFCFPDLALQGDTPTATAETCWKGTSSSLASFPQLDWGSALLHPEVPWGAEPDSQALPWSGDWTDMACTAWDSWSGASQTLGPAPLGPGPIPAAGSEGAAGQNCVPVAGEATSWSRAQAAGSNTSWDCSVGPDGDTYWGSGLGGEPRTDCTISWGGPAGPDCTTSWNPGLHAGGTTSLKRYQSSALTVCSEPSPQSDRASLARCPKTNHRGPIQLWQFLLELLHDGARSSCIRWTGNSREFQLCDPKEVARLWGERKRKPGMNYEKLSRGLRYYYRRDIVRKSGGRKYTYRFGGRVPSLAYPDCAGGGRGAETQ
# How it was run: as §1
# ELF3 = molecular target: T5, ELF3 (Homo sapiens, UniProt P78545 1-371); details: protein: recombinant; tags: N-terminal GST; dsDNA, one strand shown
# T5 sequence: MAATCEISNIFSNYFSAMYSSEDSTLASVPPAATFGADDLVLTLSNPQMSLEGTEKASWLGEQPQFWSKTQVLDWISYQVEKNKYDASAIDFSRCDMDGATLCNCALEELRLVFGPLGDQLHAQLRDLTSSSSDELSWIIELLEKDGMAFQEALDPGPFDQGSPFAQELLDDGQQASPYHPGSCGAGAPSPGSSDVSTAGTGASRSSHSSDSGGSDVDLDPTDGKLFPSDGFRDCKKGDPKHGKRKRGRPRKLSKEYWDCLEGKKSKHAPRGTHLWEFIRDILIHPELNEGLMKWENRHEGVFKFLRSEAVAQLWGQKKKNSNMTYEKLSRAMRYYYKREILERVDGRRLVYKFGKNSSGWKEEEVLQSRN
# How it was run: as §1
# CRX = CRX (Homo sapiens, UniProt O43186 1-299); details: protein: recombinant; tags: N-terminal GST; dsDNA, one strand shown
# Chain of CRX (O43186 whole entry): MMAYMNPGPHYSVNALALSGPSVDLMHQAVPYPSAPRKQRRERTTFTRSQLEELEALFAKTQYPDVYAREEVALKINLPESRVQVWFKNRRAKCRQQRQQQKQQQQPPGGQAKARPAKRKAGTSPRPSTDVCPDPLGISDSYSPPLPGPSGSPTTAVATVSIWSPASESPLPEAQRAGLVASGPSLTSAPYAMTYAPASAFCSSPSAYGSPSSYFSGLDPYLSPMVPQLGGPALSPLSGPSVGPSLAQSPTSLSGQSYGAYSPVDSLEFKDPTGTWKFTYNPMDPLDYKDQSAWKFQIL
# How it was run: as §1
# ETV1 = ETV1 (Homo sapiens, UniProt P50549 1-477); details: protein: recombinant; tags: N-terminal GST; dsDNA, one strand shown
# Chain of ETV1 (P50549 whole entry): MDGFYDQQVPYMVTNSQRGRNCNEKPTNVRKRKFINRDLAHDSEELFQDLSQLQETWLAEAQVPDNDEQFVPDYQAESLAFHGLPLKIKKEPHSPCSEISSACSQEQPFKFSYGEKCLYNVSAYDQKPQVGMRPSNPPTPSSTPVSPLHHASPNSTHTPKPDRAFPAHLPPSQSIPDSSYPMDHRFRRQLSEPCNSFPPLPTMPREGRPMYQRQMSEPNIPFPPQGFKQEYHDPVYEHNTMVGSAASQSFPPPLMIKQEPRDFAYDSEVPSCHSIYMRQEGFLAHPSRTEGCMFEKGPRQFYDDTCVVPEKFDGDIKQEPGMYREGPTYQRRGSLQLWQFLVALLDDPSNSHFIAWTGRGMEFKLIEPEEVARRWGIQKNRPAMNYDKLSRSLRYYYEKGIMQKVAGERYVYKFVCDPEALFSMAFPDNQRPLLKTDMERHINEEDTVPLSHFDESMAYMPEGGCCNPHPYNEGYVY
# How it was run: as §1
# ERF = molecular target: T6, ERF (Homo sapiens, UniProt P50548 1-548); details: protein: recombinant; tags: N-terminal GST; dsDNA, one strand shown
# T6 sequence: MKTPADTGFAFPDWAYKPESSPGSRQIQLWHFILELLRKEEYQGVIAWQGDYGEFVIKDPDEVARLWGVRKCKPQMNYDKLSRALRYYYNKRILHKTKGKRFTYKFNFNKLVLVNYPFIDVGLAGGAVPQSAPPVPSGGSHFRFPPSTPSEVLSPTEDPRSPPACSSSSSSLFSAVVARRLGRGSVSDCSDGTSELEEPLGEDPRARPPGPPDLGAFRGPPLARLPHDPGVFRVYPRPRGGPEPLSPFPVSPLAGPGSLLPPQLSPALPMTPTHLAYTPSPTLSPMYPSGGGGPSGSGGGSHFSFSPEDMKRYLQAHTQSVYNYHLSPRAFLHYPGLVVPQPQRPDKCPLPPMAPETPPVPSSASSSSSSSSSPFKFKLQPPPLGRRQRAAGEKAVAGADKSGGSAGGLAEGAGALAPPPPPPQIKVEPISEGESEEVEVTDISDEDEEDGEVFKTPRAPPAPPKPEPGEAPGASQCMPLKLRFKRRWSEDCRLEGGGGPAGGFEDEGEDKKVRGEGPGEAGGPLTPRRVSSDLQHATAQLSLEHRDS
# How it was run: as §1
# ETV3L = molecular target: T7, ETV3L (Homo sapiens, UniProt Q6ZN32 1-361); details: protein: recombinant; tags: N-terminal GST; dsDNA, one strand shown
# T7 sequence: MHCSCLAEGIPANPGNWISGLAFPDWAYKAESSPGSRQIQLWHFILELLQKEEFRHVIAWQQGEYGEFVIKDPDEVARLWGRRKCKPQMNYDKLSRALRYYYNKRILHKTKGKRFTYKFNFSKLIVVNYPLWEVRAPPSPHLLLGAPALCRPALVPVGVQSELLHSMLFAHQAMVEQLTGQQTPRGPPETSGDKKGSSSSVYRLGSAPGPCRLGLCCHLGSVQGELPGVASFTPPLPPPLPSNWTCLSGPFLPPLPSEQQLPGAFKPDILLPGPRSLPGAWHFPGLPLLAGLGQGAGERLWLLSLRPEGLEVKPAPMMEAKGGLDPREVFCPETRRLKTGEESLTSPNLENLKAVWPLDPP
# How it was run: as §1
# ETS2 = molecular target: T8, ETS2 (Homo sapiens, UniProt P15036 1-469); details: protein: recombinant; tags: N-terminal GST; dsDNA, one strand shown
# T8 sequence: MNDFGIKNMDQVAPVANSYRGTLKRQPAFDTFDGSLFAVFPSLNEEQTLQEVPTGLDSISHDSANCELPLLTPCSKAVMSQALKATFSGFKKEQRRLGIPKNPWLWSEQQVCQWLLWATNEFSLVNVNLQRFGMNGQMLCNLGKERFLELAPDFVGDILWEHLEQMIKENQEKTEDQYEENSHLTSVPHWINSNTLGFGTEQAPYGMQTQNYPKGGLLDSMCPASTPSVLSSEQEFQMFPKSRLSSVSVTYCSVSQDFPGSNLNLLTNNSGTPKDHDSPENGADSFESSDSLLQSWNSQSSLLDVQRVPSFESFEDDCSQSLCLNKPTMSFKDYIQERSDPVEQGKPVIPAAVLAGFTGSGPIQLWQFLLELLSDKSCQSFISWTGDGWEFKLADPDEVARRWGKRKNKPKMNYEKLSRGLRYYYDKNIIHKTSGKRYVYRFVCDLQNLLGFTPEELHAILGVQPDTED
# How it was run: as §1
# SPDEF = molecular target: T9, SPDEF (Homo sapiens, UniProt O95238 1-335); details: protein: recombinant; tags: N-terminal GST; dsDNA, one strand shown
# T9 sequence: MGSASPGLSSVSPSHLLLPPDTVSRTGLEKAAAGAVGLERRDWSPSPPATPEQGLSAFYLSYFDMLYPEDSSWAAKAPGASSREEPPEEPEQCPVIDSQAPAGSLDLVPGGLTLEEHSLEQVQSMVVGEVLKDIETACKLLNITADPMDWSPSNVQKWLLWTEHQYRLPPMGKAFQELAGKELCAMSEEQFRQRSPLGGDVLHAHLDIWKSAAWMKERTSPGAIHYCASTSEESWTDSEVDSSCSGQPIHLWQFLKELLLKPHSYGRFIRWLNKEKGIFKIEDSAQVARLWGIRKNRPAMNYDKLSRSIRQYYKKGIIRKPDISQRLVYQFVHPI
# How it was run: as §1
# ETV7 = molecular target: T10, ETV7 (Homo sapiens, UniProt Q9Y603 1-341); details: protein: recombinant; tags: N-terminal GST; dsDNA, one strand shown
# T10 sequence: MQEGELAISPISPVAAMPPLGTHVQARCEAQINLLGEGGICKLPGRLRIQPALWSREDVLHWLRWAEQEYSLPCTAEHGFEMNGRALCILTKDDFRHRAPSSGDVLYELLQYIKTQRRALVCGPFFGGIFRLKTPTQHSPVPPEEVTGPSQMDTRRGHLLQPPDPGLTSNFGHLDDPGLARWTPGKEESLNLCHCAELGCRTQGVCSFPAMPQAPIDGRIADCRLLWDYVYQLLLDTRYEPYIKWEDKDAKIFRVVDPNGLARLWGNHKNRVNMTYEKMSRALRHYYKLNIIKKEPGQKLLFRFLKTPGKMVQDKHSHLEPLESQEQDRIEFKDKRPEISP
# How it was run: as §1
# ELF5 = molecular target: T11, ELF5 (Homo sapiens, UniProt Q9UKW6-2 1-255); details: protein: recombinant; tags: N-terminal GST; dsDNA, one strand shown
# T11 sequence: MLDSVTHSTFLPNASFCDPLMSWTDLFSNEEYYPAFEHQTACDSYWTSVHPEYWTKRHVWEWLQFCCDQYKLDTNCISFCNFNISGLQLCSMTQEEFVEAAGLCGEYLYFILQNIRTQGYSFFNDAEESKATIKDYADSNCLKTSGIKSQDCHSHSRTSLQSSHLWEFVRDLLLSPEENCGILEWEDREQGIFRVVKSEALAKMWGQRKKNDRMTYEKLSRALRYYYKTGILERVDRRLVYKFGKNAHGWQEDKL
# How it was run: as §1
# ETV3 = molecular target: T12, ETV3 (Homo sapiens, UniProt P41162-2 1-143); details: protein: recombinant; tags: N-terminal GST; dsDNA, one strand shown
# T12 sequence: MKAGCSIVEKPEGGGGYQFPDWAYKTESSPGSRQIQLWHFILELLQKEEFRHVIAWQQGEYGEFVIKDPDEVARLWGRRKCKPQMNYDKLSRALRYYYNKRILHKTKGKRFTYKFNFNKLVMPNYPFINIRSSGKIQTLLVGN
# How it was run: as §1
# ETV6 = ETV6 (Homo sapiens, UniProt P41212 1-452); details: protein: recombinant; tags: N-terminal GST; dsDNA, one strand shown
# Chain of ETV6 (P41212 whole entry): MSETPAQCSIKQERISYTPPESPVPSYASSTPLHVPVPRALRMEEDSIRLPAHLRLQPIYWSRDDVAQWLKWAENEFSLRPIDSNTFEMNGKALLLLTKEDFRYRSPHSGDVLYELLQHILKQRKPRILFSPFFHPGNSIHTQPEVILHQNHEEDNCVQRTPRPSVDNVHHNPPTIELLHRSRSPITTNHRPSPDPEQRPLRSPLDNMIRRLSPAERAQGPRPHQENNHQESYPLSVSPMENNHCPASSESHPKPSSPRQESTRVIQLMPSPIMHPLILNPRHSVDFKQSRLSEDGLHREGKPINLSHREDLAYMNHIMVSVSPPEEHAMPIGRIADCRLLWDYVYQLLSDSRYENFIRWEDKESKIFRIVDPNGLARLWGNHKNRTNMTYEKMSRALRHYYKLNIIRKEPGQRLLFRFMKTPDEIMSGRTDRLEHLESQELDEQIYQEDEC
# How it was run: as §1
sequence,measurement,setting,value
ATGCCT,binding signal,FEV,"1.35 fold enrichment (6-mer frequency, TF over GST control)"
same,binding signal,ETV5,"1.41 fold enrichment (6-mer frequency, TF over GST control)"
same,binding signal,HSF1,"1.13 fold enrichment (6-mer frequency, TF over GST control)"
same,binding signal,SPIC,"1.55 fold enrichment (6-mer frequency, TF over GST control)"
same,binding signal,ELF4,"1.29 fold enrichment (6-mer frequency, TF over GST control)"
same,binding signal,ELK4,"1.49 fold enrichment (6-mer frequency, TF over GST control)"
same,binding signal,ETV2,"1.2 fold enrichment (6-mer frequency, TF over GST control)"
same,binding signal,ELF3,"1.4 fold enrichment (6-mer frequency, TF over GST control)"
same,binding signal,CRX,"1.28 fold enrichment (6-mer frequency, TF over GST control)"
same,binding signal,ETV1,"1.33 fold enrichment (6-mer frequency, TF over GST control)"
same,binding signal,ERF,"1.42 fold enrichment (6-mer frequency, TF over GST control)"
same,binding signal,ETV3L,"1.28 fold enrichment (6-mer frequency, TF over GST control)"
same,binding signal,ETS2,"1.43 fold enrichment (6-mer frequency, TF over GST control)"
same,binding signal,SPDEF,"1.41 fold enrichment (6-mer frequency, TF over GST control)"
same,binding signal,ETV7,"1.26 fold enrichment (6-mer frequency, TF over GST control)"
same,binding signal,ELF5,"1.34 fold enrichment (6-mer frequency, TF over GST control)"
same,binding signal,ETV3,"1.4 fold enrichment (6-mer frequency, TF over GST control)"
same,binding signal,ETV6,"1.29 fold enrichment (6-mer frequency, TF over GST control)"
